Where a name gives a salt, the structure may show the parent alone.
Test system: MDA-MB-468
Test: phospho-S6 immunofluorescence (DAPI-normalised), per-plate z-score; higher = higher phospho-S6 signal (less pathway suppression)
Details: co-treatment: GDC0941 450 nM; 24 h
Procedure: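 GPCR-targeted compound library (MedChemExpress HY-L006) tested on MDA-MB-468 PTEN-null TNBC cells in 384-well plates at 0.1, 1 or 10 uM, combined with vehicle, GDC0941 450 nM or lapatinib 1 uM, for 24 h. Phospho-S6 (S240/244) immunofluorescence normalised to DAPI and expressed as a per-plate z-score; values are the mean of biological triplicates.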

Question: `CC(C)(C)C(=O)C(=Nc1ccc(Cl)cc1)NNc1ccc(Cl)cc1` (compound 10 µM) was tested. Which “phospho-S6 immunofluorescence (z-score)” value did it give?
Answer: The value was -3.52.

Question: How did the “phospho-S6 immunofluorescence (z-score)” value turn out when `c1cc(CN2CCCNCCNCCCNCC2)ccc1CN1CCCNCCNCCCNCC1` [Plerixafor] (compound 10 µM) was run?
Answer: Its value is -0.31.

Question: With `CN1C2CCCC1CC(NC(=O)c1nn(C)c3ccccc13)C2` (configuration not stated) [Granisetron (Hydrochloride)] (compound 10 µM) as the molecule, how does the “phospho-S6 immunofluorescence (z-score)” value read?
Answer: The value was 1.08.

Question: How did the “phospho-S6 immunofluorescence (z-score)” value turn out when `COc1ccc2ccc(=O)oc2c1CC=C(C)C` [Osthole] (compound 10 µM) was run?
Answer: The value was 0.06.

Question: For `CCc1nc2c(C)nc(C)cc2n1-c1ccc(CCNC(=O)NS(=O)(=O)c2ccc(C)cc2)cc1` [Grapiprant] (compound 10 µM), which “phospho-S6 immunofluorescence (z-score)” value is on record?
Answer: Its value is -0.05.

Question: For `COc1cc2nc(C3CC3)nc(N3CCN(c4ccccc4OC)CC3)c2cc1OC` (compound 10 µM), which “phospho-S6 immunofluorescence (z-score)” value is on record?
Answer: The value was -1.77.

Question: Which “phospho-S6 immunofluorescence (z-score)” value does the source give for `COc1cc(N)cn[n+]1-c1ccccc1` [Amezinium (methylsulfate)] (compound 10 µM) here?
Answer: The value was -0.21.

Question: With `COc1cccc(CCc2ccccc2OCC(CN(C)C)OC(=O)CCC(=O)O)c1` (configuration not stated) [Sarpogrelate (hydrochloride)] (compound 10 µM) as the molecule, how does the “phospho-S6 immunofluorescence (z-score)” value read?
Answer: Its value is 0.63.

Question: For `N=C(N)NC(=O)Cc1c(Cl)cccc1Cl` [Guanfacine (hydrochloride)] (compound 10 µM), which “phospho-S6 immunofluorescence (z-score)” value is on record?
Answer: The value was 0.64.

Question: How did the “phospho-S6 immunofluorescence (z-score)” value turn out when `CCCC1O[C@@H]2C[C@H]3[C@@H]4CCC5=CC(=O)C=C[C@]5(C)[C@H]4[C@@H](O)C[C@]3(C)[C@]2(C(=O)CO)O1` (some centres not stated) [Budesonide] (compound 10 µM) was run?
Answer: The value was -0.53.

Question: Which “phospho-S6 immunofluorescence (z-score)” value does the source give for `Clc1ccc2c(c1)CCc1cccnc1C2=C1CCNCC1` [Desloratadine] (compound 10 µM) here?
Answer: The value was -0.48.

Question: Which “phospho-S6 immunofluorescence (z-score)” value does the source give for `Cc1nc2n(c(=O)c1CCN1CCC(c3noc4cc(F)ccc34)CC1)CCCC2O` (configuration not stated) [Paliperidone] (compound 10 µM) here?
Answer: The value was 0.37.

Question: For `CCNC(=O)[C@H]1O[C@@H](n2cnc3c(N)nc(NCCc4ccc(CCC(=O)O)cc4)nc32)[C@H](O)[C@@H]1O` (compound 10 µM), which “phospho-S6 immunofluorescence (z-score)” value is on record?
Answer: Its value is 0.05.

Question: `CC(C)(Cc1ccc2ccccc2c1)NC[C@@H](O)COc1cccc(Cl)c1C#N` (compound 10 µM) was tested. Which “phospho-S6 immunofluorescence (z-score)” value did it give?
Answer: The value was -3.37.

Question: For `COc1cc2nc(N3CCN(C(=O)C4COc5ccccc5O4)CC3)nc(N)c2cc1OC` (configuration not stated) [Doxazosin (mesylate)] (compound 10 µM), which “phospho-S6 immunofluorescence (z-score)” value is on record?
Answer: The value was -3.46.

Question: `Cc1ccc(Sc2ccccc2N2CCNCC2)c(C)c1` [Vortioxetine (hydrobromide)] (compound 10 µM) was tested. Which “phospho-S6 immunofluorescence (z-score)” value did it give?
Answer: The value was -5.79.

Question: `O=C(O)CCc1ccc(NCc2cccc(Oc3ccccc3)c2)cc1` (compound 10 µM) was tested. Which “phospho-S6 immunofluorescence (z-score)” value did it give?
Answer: The value was -0.04.

Question: With `CN(C)CCc1c[nH]c2ccc(CS(=O)(=O)N3CCCC3)cc12` [Almotriptan (malate)] (compound 10 µM) as the molecule, how does the “phospho-S6 immunofluorescence (z-score)” value read?
Answer: Its value is 0.95.

Question: With `COc1ccc(/C=C/C(=O)Nc2ccccc2C(=O)O)cc1OC` [Tranilast] (compound 10 µM) as the molecule, how does the “phospho-S6 immunofluorescence (z-score)” value read?
Answer: Its value is 1.77.

Question: How did the “phospho-S6 immunofluorescence (z-score)” value turn out when `OCCOCCN1CCN(C(c2ccccc2)c2ccc(Cl)cc2)CC1` (configuration not stated) [Hydroxyzine (dihydrochloride)] (compound 10 µM) was run?
Answer: Its value is 0.45.

Question: With `COc1ccc2[nH]cc(CCNC(C)=O)c2c1` [Melatonin] (compound 10 µM) as the molecule, how does the “phospho-S6 immunofluorescence (z-score)” value read?
Answer: Its value is -1.25.

Question: `Clc1ccc(Cn2c(CN3CCCC3)nc3ccccc32)cc1` [Clemizole (hydrochloride)] (compound 10 µM) was tested. Which “phospho-S6 immunofluorescence (z-score)” value did it give?
Answer: Its value is -3.06.

Question: With `CCc1cc(-c2noc(-c3cc(OC)nc(C4CCCC4)c3)n2)cc(C)c1OC[C@@H](O)CO` [Cenerimod] (compound 10 µM) as the molecule, how does the “phospho-S6 immunofluorescence (z-score)” value read?
Answer: Its value is -3.08.

Question: How did the “phospho-S6 immunofluorescence (z-score)” value turn out when `Clc1cccc(Cl)c1NC1=NCCN1` [Clonidine (hydrochloride)] (compound 10 µM) was run?
Answer: The value was 0.37.

Question: For `O=c1ccc2ccc(OCCCCN3CCN(c4cccc5sccc45)CC3)cc2[nH]1` [Brexpiprazole] (compound 10 µM), which “phospho-S6 immunofluorescence (z-score)” value is on record?
Answer: The value was -5.22.

Question: `O=C(Nc1cccc2c(=O)cc(-c3nnn[nH]3)oc12)c1ccc(OCCCCc2ccccc2)cc1` [Pranlukast] (compound 10 µM) was tested. Which “phospho-S6 immunofluorescence (z-score)” value did it give?
Answer: Its value is 0.87.

Question: Which “phospho-S6 immunofluorescence (z-score)” value does the source give for `C[C@H]1C[C@@H]2[C@H]([C@@H](O)C[C@@]3(C)[C@H]2CC[C@]3(O)C(=O)CO)[C@@]2(C)C=CC(=O)C=C12` [Methylprednisolone] (compound 10 µM) here?
Answer: The value was 0.3.

Question: `CCCCC(=O)N(Cc1ccc(-c2ccccc2-c2nnn[nH]2)cc1)[C@H](C(=O)O)C(C)C` [Valsartan] (compound 10 µM) was tested. Which “phospho-S6 immunofluorescence (z-score)” value did it give?
Answer: Its value is 0.04.

Question: `O=C(NC(Cc1cc(=O)[nH]c2ccccc12)C(=O)O)c1ccc(Cl)cc1` (configuration not stated) [Rebamipide] (compound 10 µM) was tested. Which “phospho-S6 immunofluorescence (z-score)” value did it give?
Answer: The value was 0.69.

Question: `COc1cc(C(=O)NS(=O)(=O)c2ccccc2C)ccc1Cc1cn(C)c2ccc(NC(=O)OC3CCCC3)cc12` [Zafirlukast] (compound 10 µM) was tested. Which “phospho-S6 immunofluorescence (z-score)” value did it give?
Answer: Its value is -2.01.

Question: Which “phospho-S6 immunofluorescence (z-score)” value does the source give for `CC(C)(N)C(=O)N[C@H](COCc1ccccc1)C(=O)N1CCC2(CC1)CN(S(C)(=O)=O)c1ccccc12` [Ibutamoren (Mesylate)] (compound 10 µM) here?
Answer: The value was -2.77.

Question: How did the “phospho-S6 immunofluorescence (z-score)” value turn out when `CN(C)N(C)C(=O)[C@@]1(Cc2ccccc2)CCCN(C(=O)[C@@H](Cc2c[nH]c3ccccc23)NC(=O)C(C)(C)N)C1` [Anamorelin (hydrochloride)] (compound 10 µM) was run?
Answer: The value was -1.14.

Question: Which “phospho-S6 immunofluorescence (z-score)” value does the source give for `CCCc1c2oc(C(=O)O)cc(=O)c2cc2c(=O)cc(C(=O)O)n(CC)c12` [Nedocromil] (compound 10 µM) here?
Answer: Its value is -0.69.

Question: `COc1ccc(CCN2CCN(CCCc3ccccc3)CC2)cc1OC` [SA4503 (dihydrochloride)] (compound 10 µM) was tested. Which “phospho-S6 immunofluorescence (z-score)” value did it give?
Answer: Its value is 0.13.

Question: `N[C@@H](Cc1ccc(O)c(O)c1)C(=O)O` (compound 10 µM) was tested. Which “phospho-S6 immunofluorescence (z-score)” value did it give?
Answer: Its value is -0.94.

Question: For `Cc1cc(Cn2cnc3c2CC(C(=O)O)N(C(=O)C(c2ccccc2)c2ccccc2)C3)ccc1N(C)C` (configuration not stated) (compound 10 µM), which “phospho-S6 immunofluorescence (z-score)” value is on record?
Answer: The value was -0.71.

Question: `C[C@H](NC(=O)CNC(=O)c1cccc(Cl)c1)c1ccccc1` (compound 10 µM) was tested. Which “phospho-S6 immunofluorescence (z-score)” value did it give?
Answer: Its value is 0.04.

From the supplement of paper PMC7411640
